Compound activity deposited in PubChem by Paczesny and Yang Labs, IUPUI and University of Michigan.
Shown is part of a subset that was picked to be rich in hits.
ST2 inh = IL1RL1 inhibition; Q01638; AlphaLISA ST2-Fc/biotin-IL-33 interaction, 1 h; inhibition, % for hits at 17 µM; 78,000 tested, 2.3% active; in the data active = inhibition above about 30%
Target sequence (Q01638 whole entry, looked up): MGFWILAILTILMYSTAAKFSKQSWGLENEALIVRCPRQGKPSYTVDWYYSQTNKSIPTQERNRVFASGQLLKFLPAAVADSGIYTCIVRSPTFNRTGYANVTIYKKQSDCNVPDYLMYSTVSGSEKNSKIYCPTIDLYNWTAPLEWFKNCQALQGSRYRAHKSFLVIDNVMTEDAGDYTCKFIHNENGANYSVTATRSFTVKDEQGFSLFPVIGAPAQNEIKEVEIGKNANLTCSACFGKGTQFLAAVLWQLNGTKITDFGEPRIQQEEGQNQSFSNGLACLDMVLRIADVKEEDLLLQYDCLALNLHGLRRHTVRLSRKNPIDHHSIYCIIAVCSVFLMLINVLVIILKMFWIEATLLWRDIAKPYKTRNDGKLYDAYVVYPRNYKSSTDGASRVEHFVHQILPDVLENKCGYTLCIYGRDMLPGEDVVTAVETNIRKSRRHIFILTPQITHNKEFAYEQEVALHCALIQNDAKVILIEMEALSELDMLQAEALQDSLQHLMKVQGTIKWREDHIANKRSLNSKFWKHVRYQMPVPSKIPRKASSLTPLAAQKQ
Active calls of the source: *; i = inactive; ! = a repeat was not active.

SMILES	ST2 inh
COC(=O)[C@]1(C)C[C@H](C(=O)N(C)Cc2ccon2)[C@H](c2ccccc2Cl)N1C	i
CCOC(=O)c1cc2c(n(-c3ccc(Cl)cc3)c1=O)CC(C)(C)CC2=O	i
CCN(CC)CCSc1nnnn1-c1ccccc1	i
O=C1C(=Cc2ccc(-c3ccc(F)cc3)o2)C(=O)c2ccccc21	i
O=C(CN1C(=O)/C(=C/c2ccccc2F)Sc2ccccc21)NC1CCCCCC1	i
O=C(c1noc2c1CCc1ccccc1-2)N1CCN(c2ccccc2)CC1	i
Cc1cccn2c(=O)c3cc(C(=O)NCc4ccc5c(c4)OCO5)n(C)c3nc12	i
COc1ccc(-c2nnc([C@H]3CCN(Cc4ccccn4)C3)o2)cc1	i
COc1ccc(CC(=O)Nc2ccc(Nc3nc(C)cc(Nc4ccc(OC)cc4)n3)cc2)cc1	33%*
COC(=O)C1=C(NC(=O)c2cccc3ccccc23)CCS1	44%*
Cc1nc2c(c(=O)n1C)CCN(C(=O)C1CCOC(C)(C)C1)CC2 (centres undefined)	31%*
COc1cc(OC)c(OC)cc1CN1CCN(c2cc(C)ccc2C)CC1	35%*
CSc1ccc(C2C(C#N)=C(N)OC3=C2C(=O)CC(c2ccccc2)C3)cc1 (centres undefined)	i
CCc1ccccc1NC(=O)c1ccccc1[N+](=O)[O-]	i
CCOC(=O)Cn1c(=O)oc2cc(S(=O)(=O)Nc3ccc(Cl)cc3)ccc21	i
CCn1cnc2cc(NCc3ccc(N(C)C)cc3)ccc21	52%*!
Cc1ccc(CCNC(=O)CN2C(=O)/C(=C/c3ccccc3F)Sc3ccccc32)cc1	i
NNc1nc2ccccc2s1	68%*
CCN(CC)c1ccc(N=Cc2cccc(OC)c2O)cc1	94%*
O=[N+]([O-])c1ccc(N2CCN(Cc3cccnc3)CC2)cc1	i
COc1ccccc1NC1=CC(=O)CC(c2ccccc2)C1 (centres undefined)	i
O=C1C2=C(Nc3[nH]n(-c4ccccc4)c(=O)c3C2c2ccc([N+](=O)[O-])cc2)c2ccccc21 (centres undefined)	47%*
O=[N+]([O-])c1ccc(N2CCN(Cc3ccsc3)CC2)cc1	i
CS(=O)(=O)N1CCCC(CNC(=O)Cc2ccccn2)C1 (centres undefined)	i
CC(=O)N(CN1C(=O)c2ccc(Br)cc2C1=O)c1ccc(OCc2ccccc2)cc1	i
SMILES	ST2 inh
Cc1ccsc1CN1CCCCC1CO (centres undefined)	i
CCN1/C(=C2\C(=O)N(c3ccc(Cl)cc3)N=C2C)C=Cc2ccccc21	i
Cc1ccc(Cc2c(C)nc3nc(SCC(=O)NCCN4CCCCC4C)nn3c2C)cc1 (centres undefined)	i
CC(C)OCCn1ccnc1-c1ccc(Cl)s1	i
COc1cc(CN2CCC(C)CC2)c([N+](=O)[O-])cc1OC	i
O=C(N=c1scc(-c2ccc(Cl)cc2)n1Cc1ccco1)c1ccccc1	i
Cc1cccc(Nc2nc(C)[nH]c2[N+](=O)[O-])c1	i
CCOc1ccc(C(=O)Nc2nc3ccc4sc(C)nc4c3s2)cc1	i
OCCn1c(-c2ccc(F)cc2)csc1=Nc1ccccc1	36%*
CCN(CC)CCNC(=O)c1cnn2c(C)c(Cc3c(F)cccc3Cl)c(C)nc12	i
Cc1nnsc1CNC(=O)Cc1c(C)nn(-c2ccccc2)c1C	i
O=C(NC1CCCCCCC1)C1c2ccccc2C(=O)N1C1CCCC1 (centres undefined)	i
CCCN1CCN(S(=O)(=O)c2cccc3cccnc23)CC1	i
COc1cc(S(=O)(=O)NCc2ccc3c(c2)OCO3)c(OC)cc1Cl	i
CN(C)c1ccc(/C=C2/SC(=Nc3ccccc3Cl)NC2=O)cc1	39%*
Cn1c(C(=O)NCc2cccnc2)cc2c(=O)n3ccccc3nc21	i
CCOC(=O)c1ccc(Nc2ncnc3c2cnn3-c2ccc(C)cc2C)cc1	i
Cn1c(=O)cc(SCC(=O)N2CCCCCC2)c2ccccc21	i
CC1=NN(c2cccc(F)c2)C(=O)/C1=C/c1ccc(N(C)C)cc1	i
CC1(C)CC(=O)C2=C(C1)Nc1nc(SCc3ccccc3)[nH]c(=O)c1C2c1ccc(O)cc1 (centres undefined)	i
Cc1cccc(N2C(=O)CC(Sc3nccc(C)n3)C2=O)c1 (centres undefined)	i
O=C(Nc1ccnn1C1CCN(Cc2ccc3c(c2)Cc2ccccc2-3)CC1)c1ccccc1	i
CCOC(=O)C1(CCOc2ccccc2)CCN(Cc2c[nH]c3ccccc23)CC1	i
COCCCn1c(SCC(=O)N2CC(C)CC(C)C2)nc2c(sc3ccccc32)c1=O (centres undefined)	i
CSc1ccc(C2Nc3cccc4cccc(c34)N2)cc1	31%*
SMILES	ST2 inh
Cc1ccc(Nc2cc(C)nc(Nc3ccc(NC(=O)c4ccccc4C)cc3)n2)cc1	i
Cc1cccc(NC(c2ccc(F)cc2)c2ccc3cccnc3c2O)n1 (centres undefined)	30%*
CO[C@H]1CN(C(=O)c2cnnn2-c2ccccc2)CC[C@H]1N	i
COc1ccc(NC(=O)N2Cc3[nH]cnc3C[C@H]2c2nc(-c3cccc(C)c3)no2)cc1	i
CC1=C(CCN2CCNC(C(=O)NC3CC3)C2)C(C)(C)CCC1 (centres undefined)	i
Nc1nnc(-c2ccc([N+](=O)[O-])cc2)s1	i
CCC1CCCCN1CCCNC(=O)c1cc2cc3ccc(OC)cc3nc2o1 (centres undefined)	i
Cc1ccc(OCC(=O)Nc2ccc(N3CCCC3)cc2)cc1C	59%*
COC(=O)c1ccc(C(=O)Nc2sc3c(c2C#N)CCCCC3)cc1	i
O=S(=O)(Nc1ccc(Oc2ccccc2)cc1)c1ccc(Cl)cc1	i
O=S(=O)(N=S(N1CCCCC1)N1CCCCC1)c1ccccc1	i
CCCC(=O)Nc1cc2c(cc1OC)NC(=O)CC2c1cncn1CC (centres undefined)	i
Cc1ccccc1C(=O)N1CCN(c2ccc([N+](=O)[O-])c(NCCc3ccccc3)c2)CC1	i
O=C(Nc1ccc(F)cc1Cl)C1c2ccccc2C(=O)N2CCc3ccccc3C12 (centres undefined)	i
CCSCCOC(=O)C1=C(C)Nc2ccccc2S1	43%*
Cc1nc2c(ccc3nc(NC(=O)C(C)(C)C)sc32)s1	i
COCCCn1c(=N)c(C(=O)NC2CCCC2)cc2c(=O)n3cccc(C)c3nc21	i
Cc1ccccc1OCc1nc(C#N)c(N2CCCC2)o1	71%*
Cc1c(C#N)c2ccccc2n1CC(=O)NCC1CCCO1 (centres undefined)	i
CCOc1ccccc1N1CCN(Cc2cc3c(cc2[N+](=O)[O-])OCO3)CC1	30%*
O=C(Nc1ncc(-c2ccccc2)s1)c1ccc(S(=O)(=O)N2CCCC2)cc1	i
CCCc1cc(CN(C)C(=O)C2COC(=O)N2)[nH]n1 (centres undefined)	i
COc1cccc(NC(=O)/C(C#N)=C\c2cn(Cc3ccc(C)cc3)c3ccccc23)c1	30%*
O=C(Nc1ccc(Br)cc1)c1cccc(S(=O)(=O)Nc2ccccn2)c1	42%*
CCC(CC)N(CCc1ccccc1)C(=O)c1cccc(=O)[nH]1	i
Cc1nc(C(C)C)cc(N2CCC(C(O)c3nccn3C)CC2)n1 (centres undefined)	i
